Results reported in PubChem BioAssay (NCATS).
Records with an inconclusive call do not appear. Entries that show only a call come without a potency. The source made the active and inactive calls. Unless noted, the call rests on the fitted dose curve; in most records, active means well fitted curve in the direction sought with a large enough effect; inconclusive means small, poorly fitted or top-dose-only effect, or another doubt; inactive means no such curve, though single readings can be large; an effect the other way counts as inactive or inconclusive.

What was measured:
[1] = Validation screen for small molecules that induce genotoxicity in human embryonic kidney (HEK293T) cells expressing luciferase-tagged ELG1 (AID 493106); further: potency means the concentration at half of the fitted maximal effect
How it was run: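 HEK293T cells expressing luciferase-tagged ELG1 were exposed to compound or DMSO vehicle for 16 hr at 37 °C, 5% CO2. Genotoxic stress raises ELG1 levels, so increased luciferase signal after ONE-Glo addition and 30 min at room temperature marks hits.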

[2] = target: ATPase family AAA domain-containing protein 5 (Homo sapiens) (UniProt Q96QE3); experiment: Validation screen for small molecules that inhibit ELG1-dependent DNA repair in human embryonic kidney (HEK293T) cells expressing luciferase-tagged ELG1 (AID 493107); further: nearly all actives have a fitted effect of over 70% in size; further: potency means the concentration at half of the fitted maximal effect
Sequence of ATPase family AAA domain-containing protein 5 (Homo sapiens) (Q96QE3 whole entry, looked up, the tested form may be a part): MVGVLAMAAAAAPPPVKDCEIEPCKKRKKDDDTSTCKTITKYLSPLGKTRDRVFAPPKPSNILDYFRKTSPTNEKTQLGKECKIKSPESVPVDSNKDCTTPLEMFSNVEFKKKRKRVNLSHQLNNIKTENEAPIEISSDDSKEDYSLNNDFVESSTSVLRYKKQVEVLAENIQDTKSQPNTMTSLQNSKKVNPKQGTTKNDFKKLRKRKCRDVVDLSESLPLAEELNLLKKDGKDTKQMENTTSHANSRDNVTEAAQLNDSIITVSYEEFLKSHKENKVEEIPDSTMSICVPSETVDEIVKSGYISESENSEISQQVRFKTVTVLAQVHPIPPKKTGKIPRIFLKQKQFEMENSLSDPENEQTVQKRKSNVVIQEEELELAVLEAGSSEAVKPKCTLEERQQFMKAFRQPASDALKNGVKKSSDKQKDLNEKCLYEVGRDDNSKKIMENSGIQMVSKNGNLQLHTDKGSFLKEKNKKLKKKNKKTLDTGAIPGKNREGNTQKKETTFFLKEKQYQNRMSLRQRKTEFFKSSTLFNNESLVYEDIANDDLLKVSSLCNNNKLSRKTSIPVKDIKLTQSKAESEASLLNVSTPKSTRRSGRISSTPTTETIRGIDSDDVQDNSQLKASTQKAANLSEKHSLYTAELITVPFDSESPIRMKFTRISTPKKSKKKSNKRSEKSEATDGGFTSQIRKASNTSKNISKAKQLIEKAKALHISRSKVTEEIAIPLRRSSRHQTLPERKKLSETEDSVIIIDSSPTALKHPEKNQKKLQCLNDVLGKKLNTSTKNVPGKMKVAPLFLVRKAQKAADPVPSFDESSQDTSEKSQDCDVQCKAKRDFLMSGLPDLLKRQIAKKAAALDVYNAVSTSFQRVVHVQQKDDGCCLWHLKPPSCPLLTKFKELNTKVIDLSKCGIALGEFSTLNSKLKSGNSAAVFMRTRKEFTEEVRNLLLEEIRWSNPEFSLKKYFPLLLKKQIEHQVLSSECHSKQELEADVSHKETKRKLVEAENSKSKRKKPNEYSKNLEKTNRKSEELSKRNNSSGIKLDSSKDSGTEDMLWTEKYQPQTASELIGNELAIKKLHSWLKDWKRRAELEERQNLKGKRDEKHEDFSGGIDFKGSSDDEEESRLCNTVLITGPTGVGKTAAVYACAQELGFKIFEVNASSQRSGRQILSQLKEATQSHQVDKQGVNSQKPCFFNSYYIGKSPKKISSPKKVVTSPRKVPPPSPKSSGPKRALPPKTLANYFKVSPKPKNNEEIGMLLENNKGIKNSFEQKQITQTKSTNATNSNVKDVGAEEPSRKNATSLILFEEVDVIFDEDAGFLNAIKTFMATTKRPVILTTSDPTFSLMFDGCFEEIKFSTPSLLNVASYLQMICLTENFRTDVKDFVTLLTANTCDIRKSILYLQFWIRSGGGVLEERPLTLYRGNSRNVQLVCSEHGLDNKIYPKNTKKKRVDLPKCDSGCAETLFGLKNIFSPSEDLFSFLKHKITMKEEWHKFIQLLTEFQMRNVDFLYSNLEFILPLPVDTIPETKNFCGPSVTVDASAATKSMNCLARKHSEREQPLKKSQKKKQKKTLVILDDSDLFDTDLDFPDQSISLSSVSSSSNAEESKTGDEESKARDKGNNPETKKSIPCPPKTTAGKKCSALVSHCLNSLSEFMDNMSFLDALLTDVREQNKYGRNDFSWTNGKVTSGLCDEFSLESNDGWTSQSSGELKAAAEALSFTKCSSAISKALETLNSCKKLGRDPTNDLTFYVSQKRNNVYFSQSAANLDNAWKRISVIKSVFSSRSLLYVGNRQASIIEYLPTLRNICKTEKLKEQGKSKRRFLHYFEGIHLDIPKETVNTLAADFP
How it was run: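 HEK293T cells expressing luciferase-tagged ELG1 were co-treated with 5-fluorouridine and compound or DMSO for 16 hr at 37 °C, 5% CO2. Luciferase activity was then read with ONE-Glo after 30 min at room temperature; suppressed signal indicates blocked ELG1 function.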

[3] = Nrf2 qHTS screen for inhibitors: Validation (AID 493153; active means well fitted inhibition curve with a large enough effect in the main read-out, with a control signal flat, not every such curve was filed as active); details: Potency: luciferase luminescence; viability change: measured here: cytotoxicity max response
How it was run: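 A549 cells carrying an ARE-driven firefly luciferase reporter, in 5% FBS OPTI-MEM, were treated with compounds in concentration-response for 18-24 h at 37°C. Viability was read by CellTiter-Fluor fluorescence, then Nrf2 activity by luciferase luminescence.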

[4] = qHTS for Inhibitors of Cell Surface uPA Generation: Validation Assay (AID 493164);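 further: RAW 264.7 macrophage cells exposed to compound for 18 h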
How it was run: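 RAW 264.7, 4000 cells/well, o/n plating; cpd 7-pt 1:5 dilution 2.45 nM–38.3 uM final; 18 h, 37 C/5% CO2; ATP-Lite, 5 s luminescence exposure.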

[5] = target: Peptidyl-prolyl cis-trans isomerase NIMA-interacting 1 (Homo sapiens) (UniProt Q13526); experiment: qHTS Validation Assay to Find Inhibitors of Pin1 (AID 504536; active means well fitted inhibition curve with a large enough effect in the polarisation, with a control signal flat, not every such curve was filed as active; the % refers to the polarisation; further: potency means the concentration at half of the fitted maximal effect)
Sequence of Peptidyl-prolyl cis-trans isomerase NIMA-interacting 1 (Homo sapiens) (Q13526 whole entry, looked up): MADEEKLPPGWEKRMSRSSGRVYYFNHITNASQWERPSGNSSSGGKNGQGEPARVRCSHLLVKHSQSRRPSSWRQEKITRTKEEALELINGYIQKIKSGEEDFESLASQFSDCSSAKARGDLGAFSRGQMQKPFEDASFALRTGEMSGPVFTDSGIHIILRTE
How it was run: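 Fluorescence polarization competition: compounds (titration) displace HiFluor-488-labeled Pin1-1b peptide from Pin1 (0.3 uM final) in pH 7.5 HEPES buffer with DTT, 10 min at room temperature; %Activity normalized to no-enzyme wells, curves fitted.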

[6] = target: Phosphoglycerate kinase, glycosomal (Trypanosoma brucei brucei) (UniProt P07378); experiment: qHTS Validation Assay to Find Inhibitors of Phosphoglycerate Kinase (AID 504547)
Sequence of Phosphoglycerate kinase, glycosomal (Trypanosoma brucei brucei) (P07378 whole entry, looked up): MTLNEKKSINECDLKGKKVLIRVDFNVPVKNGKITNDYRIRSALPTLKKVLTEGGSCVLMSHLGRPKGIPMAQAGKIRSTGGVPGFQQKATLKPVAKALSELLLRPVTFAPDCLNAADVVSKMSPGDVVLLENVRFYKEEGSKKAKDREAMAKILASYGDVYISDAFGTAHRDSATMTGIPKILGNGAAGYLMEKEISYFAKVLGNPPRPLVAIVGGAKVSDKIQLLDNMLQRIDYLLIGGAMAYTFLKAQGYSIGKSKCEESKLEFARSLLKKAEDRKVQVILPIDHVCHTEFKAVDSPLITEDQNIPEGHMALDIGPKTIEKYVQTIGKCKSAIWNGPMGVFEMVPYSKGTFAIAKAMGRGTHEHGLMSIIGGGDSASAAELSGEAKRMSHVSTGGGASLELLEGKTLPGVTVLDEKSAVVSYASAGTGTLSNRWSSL
How it was run: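 Inhibition of the enzyme is judged by a Kinase-Glo Plus luminescent signal following a one-hour incubation at room temperature. Because 1,3-BPG is unstable, it is made in situ by GAPDH at 100nM final; no-PGK wells define the baseline.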

[7] = target: Thyrotropin-releasing hormone receptor (Homo sapiens) (UniProt P34981); experiment: qHTS for Small Molecule Agonists and Allosteric Enhancers of Human TRH Receptor: Validation Screen for Agonists (AID 493127;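 active means calcium activation more than 3 SD above the typical response in the agonist read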;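 further: intracellular calcium rise by fluo-8 fluorescence before TRH EC20 addition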); details: TRH receptor agonist cell assay; at 2 µM; stronger effect = higher value
Sequence of Thyrotropin-releasing hormone receptor (Homo sapiens) (P34981 whole entry, looked up): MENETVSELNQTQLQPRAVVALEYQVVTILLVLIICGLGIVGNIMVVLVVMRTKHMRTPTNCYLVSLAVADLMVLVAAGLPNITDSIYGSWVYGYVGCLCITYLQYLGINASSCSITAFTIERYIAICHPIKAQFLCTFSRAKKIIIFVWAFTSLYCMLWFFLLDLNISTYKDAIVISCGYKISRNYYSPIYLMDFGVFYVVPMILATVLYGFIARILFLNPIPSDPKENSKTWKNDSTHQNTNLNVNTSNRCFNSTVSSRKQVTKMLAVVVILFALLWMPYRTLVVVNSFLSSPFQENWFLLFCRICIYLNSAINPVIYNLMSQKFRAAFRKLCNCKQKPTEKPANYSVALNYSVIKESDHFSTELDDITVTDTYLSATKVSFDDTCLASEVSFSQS
How it was run: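 TRHR-expressing cells were plated overnight in serum-containing medium, then loaded with fluo-8 calcium dye at room temperature for 30 min–1.5 h. After a 10 s baseline, compound was pin-transferred and calcium fluorescence (ex 480/em 530) read kinetically for agonist response.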

[8] = target: Galactokinase (Homo sapiens) (UniProt P51570); experiment: qHTS Validation Assay for Inhibitors of Human Galactokinase (GALK) (AID 493189)
Sequence of Galactokinase (Homo sapiens) (P51570 whole entry, looked up): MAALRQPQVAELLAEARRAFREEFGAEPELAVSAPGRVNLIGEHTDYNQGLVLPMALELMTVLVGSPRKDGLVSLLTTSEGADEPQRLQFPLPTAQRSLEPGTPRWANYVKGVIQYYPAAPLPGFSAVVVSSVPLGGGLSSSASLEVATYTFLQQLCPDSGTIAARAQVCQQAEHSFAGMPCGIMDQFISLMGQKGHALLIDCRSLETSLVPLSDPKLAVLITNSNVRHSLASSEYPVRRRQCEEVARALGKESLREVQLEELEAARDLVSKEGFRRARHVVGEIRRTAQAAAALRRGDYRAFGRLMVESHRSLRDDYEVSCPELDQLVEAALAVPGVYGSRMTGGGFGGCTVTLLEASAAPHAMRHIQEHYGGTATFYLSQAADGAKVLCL
How it was run: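 Luminescence from leftover ATP (Kinase-Glo Plus, 10 min) served as read-out after a 1 h room-temperature reaction of 5 nM GALK, 100 uM galactose and 35 uM ATP at pH8.0.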

[9] = Validation screen for small molecules that induce DNA re-replication in SW480 colon adenocarcinoma cells (AID 504364)
How it was run: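 SW480 cells seeded at 250 per well were exposed to compound or DMSO for 48 hr at 37 C, 5% CO2, then stained with Hoechst for 40 min. DNA content per nucleus was imaged (405 nm ex, 500-530 nm em).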

Compound	Potency [1]	Potency [2]	Potency [3]	viability change [3] [%]	outcome [4]	Potency [5]	Potency [6]	activation [7]	Potency [8]	Potency [9]
Cc1nc2sccn2c(=O)c1CCN1CCC(=C(c2ccccc2)c2ccc(F)cc2)CC1	inactive	inactive	inactive	0.941	inactive	inactive	inactive	–	–	–
Nc1nc(SCc2ccc([N+](=O)[O-])cc2)c2ncn([C@@H]3O[C@H](CO)[C@@H](O)[C@H]3O)c2n1	inactive	0.146 µM (active)	inactive	12.2	inactive	inactive	inactive	–	–	–
CN1C2CC(OC(=O)[C@H](CO)c3ccccc3)CC1C1OC12 (stereo not given in full)	inactive	inactive	inactive	-8.53	inactive	inactive	inactive	–	–	–
O=P(O)(O)C(Cl)(Cl)P(=O)(O)O	inactive	inactive	inactive	4.97	inactive	26.9 µM (active)	inactive	–	–	–
CCc1c(C(=O)NCCc2ccc(N3CCCCC3)cc2)[nH]c2ccc(Cl)cc12	inactive	inactive	–	–	inactive	inactive	inactive	–	–	–
Cn1ncc(S(=O)(=O)Cc2ccccc2)c(Br)c1=O	inactive	inactive	–	–	–	–	inactive	–	–	–
NCC1OC(O[C@H]2[C@H](O)[C@@H](OC3C(O)C(N)CC(N)C3OC3OC(CO)C(O)C(O)C3N)O[C@@H]2CO)C(N)C(O)C1O (stereo not given in full)	inactive	inactive	inactive	1.58	inactive	inactive	inactive	–	–	–
O=C1/C(=C/c2ccsc2)CC/C1=C\c1cccs1	23.1 µM (active)	inactive	inactive	-8.76	inactive	inactive	inactive	–	–	–
C[N+]1(C)C2CC(OC(=O)[C@H](CO)c3ccccc3)CC1C1OC12 (stereo not given in full)	inactive	inactive	–	–	inactive	inactive	inactive	–	–	–
N#C/C(=C\c1ccc(-c2cc(Cl)ccc2Cl)o1)C(=O)Nc1cccc2ncccc12	inactive	16.4 µM (active)	–	–	inactive	–	–	–	–	–
COc1cc(SC)ccc1C(=O)N1CCC(Cc2ccccc2)CC1	inactive	inactive	–	–	inactive	inactive	–	–	–	–
COc1ccc2c(c1)CCC1C2CC[C@@]2(C)C1CC[C@@H]2NCCCCCCN1C(=O)CCC1=O (stereo not given in full)	inactive	25.9 µM (active)	inactive	2.91	inactive	inactive	–	–	–	–
Cc1cc(NC2CCCCC2)nc(-n2nc(C)cc2C)n1	inactive	14.6 µM (active)	inactive	-6.43	inactive	inactive	inactive	–	–	–
CO/N=C(\C(=O)N[C@@H]1C(=O)N2C(C(=O)O)=C(COC(C)=O)CS[C@H]12)c1csc(N)n1	inactive	inactive	inactive	-5.9	inactive	–	–	–	–	–
O=C(O)CC1CC(c2ccccc2)=NO1 (stereo not given)	inactive	inactive	inactive	12.6	inactive	–	inactive	–	–	–
CCCCCCCCc1ccc(-c2ccc(C(=O)O)cc2)cc1	inactive	inactive	–	–	inactive	–	inactive	–	–	–
Nc1ncnc2c1c(I)cn2[C@@H]1C[C@H](N)[C@@H](O)[C@H]1O	inactive	5.17 µM (active)	–	–	inactive	inactive	inactive	–	–	–
C[N+](C)(C)CCOP(=O)(O)OP(=O)([O-])OC[C@H]1O[C@@H](n2ccc(N)nc2=O)[C@H](O)[C@@H]1O	inactive	inactive	inactive	2.92	inactive	–	inactive	–	–	–
NC(=S)NCCC[C@H](N)C(=O)O	inactive	inactive	inactive	2.08	inactive	–	inactive	–	–	–
CC(C)CC(NP(=O)(O)O[C@@H]1O[C@@H](C)[C@H](O)[C@@H](O)[C@H]1O)C(=O)NC(Cc1c[nH]c2ccccc12)C(=O)O (stereo not given in full)	inactive	inactive	inactive	-0.0491	inactive	inactive	inactive	–	–	–
CC(C)NC[C@@H](O)c1ccc(O)c(O)c1	inactive	inactive	inactive	0.444	inactive	–	inactive	–	–	–
OC[C@H]1O[C@@H](n2cnc3c(Nc4ccccc4)ncnc32)[C@H](O)[C@@H]1O	9.2 µM (active)	inactive	–	–	inactive	inactive	inactive	–	–	–
C=C[C@H]1CN2CC[C@@H]1C[C@@H]2[C@@H](O)c1ccnc2ccc(OC)cc12	inactive	inactive	–	–	inactive	inactive	inactive	–	–	–
O=[N+]([O-])c1ccc(CSc2ncnc3c2ncn3[C@@H]2O[C@H](CO)[C@@H](O)[C@H]2O)cc1	inactive	0.0206 µM (active)	–	–	inactive	inactive	inactive	–	–	–
CN(C)c1nc(N)c(C(=O)N=C(N)N)nc1Cl	inactive	–	inactive	1.27	inactive	inactive	inactive	0.625% (inactive)	inactive	inactive
COc1ccc(/C=C/C(=O)Nc2ccccc2C(=O)O)cc1OC	1.64 µM (active)	–	–	–	inactive	inactive	inactive	-5.44% (inactive)	–	inactive
